# Screens deposited in PubChem BioAssay by National Center for Advancing Translational Sciences (NCATS).
# VDR inh – blocks the human vitamin D receptor; AID 504847; P11473; VDR-SRC2-3 peptide fluorescence polarization, 2 h; actives 0.93% (n = 400,000); Potency, µM, for inactives: max response, negative = inhibition, usual class: inhibitors; note: potency is the fitted concentration of half-maximal effect; % is set by controls: 0 for no effect and ±100 for the full control effect
#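 Inhibition of the VDR/SRC2-3 peptide interaction is quantified by fluorescence polarization. Compounds (23 nl, pintool) incubate with the reagents for 2 hours at ambient room temperature.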
# PLK1 PBD inh – PLK1 (human) polo-box domain binding inhibition. P53350. AID 720504. Plk1 PBD binding of FITC phosphopeptide, fluorescence polarization. Potency, µM, without a hit: max response, negative = inhibition, actives largely listed as inhibitors. actives 2.8% (n = 360,000); note: potency is the fitted concentration of half-maximal effect; series mostly up to about 57 µM; % is set by controls: 0 for no effect and ±100 for the full control effect; nearly all actives have a fitted effect of over 65% in size
# Target sequence (P53350 whole entry, looked up, the tested form may be a part): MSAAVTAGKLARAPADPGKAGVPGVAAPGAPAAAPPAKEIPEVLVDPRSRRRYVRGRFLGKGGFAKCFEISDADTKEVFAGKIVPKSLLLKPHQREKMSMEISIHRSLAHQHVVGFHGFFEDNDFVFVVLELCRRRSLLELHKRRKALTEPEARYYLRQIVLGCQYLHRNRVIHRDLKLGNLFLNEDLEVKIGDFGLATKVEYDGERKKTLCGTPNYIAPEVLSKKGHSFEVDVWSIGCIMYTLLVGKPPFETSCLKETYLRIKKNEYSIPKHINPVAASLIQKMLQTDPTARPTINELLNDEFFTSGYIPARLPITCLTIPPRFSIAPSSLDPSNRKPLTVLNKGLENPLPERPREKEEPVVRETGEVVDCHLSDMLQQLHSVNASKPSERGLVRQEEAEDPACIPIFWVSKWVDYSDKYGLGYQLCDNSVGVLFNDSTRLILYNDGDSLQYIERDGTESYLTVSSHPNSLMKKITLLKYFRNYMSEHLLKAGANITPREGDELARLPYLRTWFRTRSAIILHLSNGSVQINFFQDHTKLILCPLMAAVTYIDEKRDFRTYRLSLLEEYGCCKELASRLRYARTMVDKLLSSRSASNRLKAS
# uPA surface inh – blocks generation of uPA at the cell surface. cell surface uPA generation assay, qHTS. Potency, µM (highest dose often 38.3 µM), for the others: top-dose activity change, negative = inhibition, actives largely listed as inhibitors. actives 0.31% (n = 330,000). AID 540303; active = well fitted inhibition curve with a large enough effect; inconclusive = small, poorly fitted or top-dose-only effect; inactive = no such curve, though single readings can be large or run the other way; tested in mouse RAW 264.7 cells; note: potency is the fitted concentration of half-maximal effect; % is set by controls: 0 for no effect and ±100 for the full control effect; nearly all actives have a fitted effect of over 55% in size
# TSHR antag – human thyrotropin receptor antagonism. P16473. activity change, negative = inhibition, % at 11.5 µM. actives 0.2% (n = 330,000). TSHR-expressing cells, TSH-stimulated cAMP HTRF, 2 h; hits give low values. AID 504810;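 active = activity change below a set negative limit, meaning inhibition stronger than a set level, cut at about -70% in these data; inconclusive = activity change between two set negative limits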; note: % is set by controls: 0 for no effect and ±100 for the full control effect
#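 Antagonism was scored as loss of TSH-driven cAMP in TSHR cells, stimulated with 4nM TSH (EC80) for 2 hours at 37 deg C and detected by homogeneous HTRF competition immunoassay.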
# TSG101-PTAP inh – blocks PTAP/TSG101 interaction to inhibit HIV-1 budding; Potency, µM (top dose mostly 115 µM), without a hit: top-dose activity change, negative = inhibition, most hits filed as inhibitors; AID 493005; Q99816; Fluorescence polarization, FITC-PTAP peptide / Tsg101 binding; 340,000 tested, under 10 active; active = well fitted inhibition curve with a large enough effect in the main read-out, with a control signal flat, not every such curve was filed as active; inconclusive = small, poorly fitted or top-dose-only effect, or effect the other way, or a change in a side signal; inactive = no such curve, though single readings can be large or run the other way; note: potency is the fitted concentration of half-maximal effect; % of control where 0% means no effect
#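 Fluorescence polarization binding of Tsg101 binding domain (10 uM final) to FITC-labeled PTAP peptide (50 nM final) in HEPES pH 7.5 buffer with NaCl, Tween 20, EDTA, TCEP. Compounds added before peptide; binding 20 min at RT.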
# An asterisk follows results filed as active; ? = inconclusive; · = not tested or not shown. Compounds with a hit are over-represented: about 3.1% of the library has one in this group of screens. Unless noted, calls come from the whole dose curve; as a rule, active = well fitted curve in the direction sought with a large enough effect; inconclusive = small, poorly fitted or top-dose-only effect, or another doubt; inactive = no such curve, though single readings can be large; an effect the other way counts as inactive or inconclusive.
SMILES,VDR inh,PLK1 PBD inh,uPA surface inh,TSHR antag,TSG101-PTAP inh
O=C(O)CN1C(=O)/C(=C/c2ccsc2)SC1=S,-6.7%,-3.6%,3.8%,-12.0,-6.7%
COC(CNC(=O)c1ccc2nc(-c3ccccc3)c(-c3ccccc3)nc2c1)OC,-11.2%,?,1.3%,0.3,-5.4%
Cc1ccccc1OCC(=O)N/N=C/c1cccc(Oc2ccc([N+](=O)[O-])cc2[N+](=O)[O-])c1,-3.4%,-1.7%,11.2µM*,-22.8,-0.3%
CCc1nc2ccc(C(=O)NCCCn3ccnc3)cn2c1N(C)Cc1ccc(Cl)cc1,·,-0.6%,·,·,·
COc1ccc2[nH]c3c(c2c1)CCNC3c1ccc([N+](=O)[O-])o1 (stereo not drawn),?,?,-12.2%,-4.5,-23.3%
COc1ccc(-c2cc(=O)oc3cc(OCC(=O)Nc4ccccn4)ccc23)cc1,?,2.99µM*,-1.9%,2.4,-3.4%
O=c1cc(-c2ccccc2)[nH]n1-c1nc2ccccc2s1,-13.6%,21.2µM*,-0.2%,-19.2,-2.1%
CC1CCCCC1NC(=O)c1cccc(N2C(=O)C3C4C=CC(C4)C3C2=O)c1 (stereo not drawn),-7.9%,-2.0%,-3.2%,-14.4,-0.5%
Cc1cccc(OCC(=O)Nc2nc3ccc([N+](=O)[O-])cc3s2)c1C,0.9%,-0.9%,-7.4%,-75.9*,-0.8%
CC(C)n1c(=S)[nH]c2scc(-c3cccs3)c2c1=O,7.9%,26.7µM*,?,14.9,-1.9%
O=C(NCCCc1ccncc1)C1CCC(=O)N(Cc2cccc(F)c2)C1 (stereo not drawn),?,29.9µM*,-20.4%,22.0,-5.4%
CCOC(=O)C1CCN(S(=O)(=O)c2cccc3nonc23)CC1,-7.6%,-7.3%,4.2%,1.1,-5.1%
Cc1nn(-c2ccccc2)c2c1C(c1ccncc1)C(C#N)=C(N)O2 (stereo not drawn),2.3%,-11.0%,2.2%,0.8,0.6%
Cc1ccc(-c2ccnc3nc(-n4cccc4)nn23)o1,?,4.74µM*,-8.5%,10.2,7.1%
COc1ccc(C2/C=C\CC(NC(=O)OCC3c4ccccc4-c4ccccc43)CC(=O)N2Cc2ccccc2F)cc1 (stereo not drawn),?,29.9µM*,-12.2%,-16.6,-2.1%
CCn1nc(C)cc1C(=O)Sc1cccc(Br)c1,?,?,1.1%,-1.1,-2.1%
Cc1ccccc1C(=O)Nc1cccc(NC(=O)c2ccccc2[N+](=O)[O-])c1,4.6%,-1.0%,4.47µM*,3.3,-2.6%
O=C(CCl)c1ccc(Cc2ncc(C(F)(F)F)cc2Cl)s1,?,2.38µM*,-4.4%,4.8,-1.1%
Cc1cccc(NC(=O)CCn2cnnn2)c1C,4.2%,·,·,·,·
COc1ccc(Cl)cc1NC(=O)NCc1ccco1,-8.4%,-5.6%,-5.2%,-5.4,-3.8%
COc1ccc(NC(C)=O)cc1NC(C)C(=O)Nc1ccc(S(=O)(=O)N2CCCCC2)cc1 (stereo not drawn),-4.7%,-15.6%,3.16µM*,-4.7,-0.8%
c1ccc(CCn2nnnc2CN2CCCc3ccccc32)cc1,-14.7%,13.4µM*,-4.4%,2.4,-15.1%
Cc1cc(NC(=O)CSc2nnnn2-c2cc(Cl)ccc2C)no1,9.4%,-0.9%,0.4%,-13.2,-4.7%
CC(C)Cc1cc(C(=O)Nc2sc3c(c2C#N)CCC3)no1,-16.7%,23.8µM*,7.1%,-19.0,-2.6%
CC(=O)c1ccc(NC(=O)c2sc3nc(C)c(C)c(C)c3c2N)cc1,6.7%,-0.3%,-3.1%,-10.0,-0.3%
CCC(=O)N1N=C(c2cccs2)CC1c1ccc(C)cc1 (stereo not drawn),-4.2%,26.7µM*,1.1%,-3.1,-1.6%
CC(=O)Nc1ccc(S(=O)(=O)N2CCN(CCc3ccccc3)CC2)cc1,-18.8%,2.0%,5.2%,-6.8,-0.2%
O=C(CC1(O)C(=O)Nc2ccccc21)c1cccc(Br)c1 (stereo not drawn),-29.1%,?,6.6%,-1.7,-7.0%
